Source: PubChem BioAssay
HCV inh – HCV inhibition; AID 651820; Huh7.5.1 HCVcc-Cre infection, luciferase reporter, 44 h; 340,000 tested, 3.4% active; Potency, µM (titrated, usually from 41.8 µM), inactives show at the highest dose activity change, negative = inhibition, usual class: inhibitors; active = well fitted inhibition curve with a large enough effect; inconclusive = small, poorly fitted or top-dose-only effect, or another doubt; inactive = no such curve, though single readings can be large or run the other way; also: potency is read from the fitted curve at half-maximal effect
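1,000 cells/well; 4 h culture; + compound; + HCVcc-Cre (~0.5 moi); 44 h; luciferase substrate, RT 15 min; read 15 sec.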
HCMV antiviral – blocks human cytomegalovirus replication. HFF cells, HCMV-luciferase reporter, 72 h; hits give low values. activity change, negative = inhibition, % at 57.5 µM. 410,000 tested, 4.5% active; in the data active = activity change below about -60%; inconclusive = no clear call, values can overlap the other calls; inactive = above about -39%
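Compounds were evaluated in HFFs infected with an HCMV luciferase reporter virus (MOI 1 PFU/cell). Luciferase in lysates collected 72 h post infection served as the replication measure.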
LASV entry inh – inhibitors of Lassa virus binding or cell entry. Lassa virus pseudotype entry inhibition, cell reporter. Potency, µM (top dose mostly 37.9 µM), inactives show top-dose activity change, negative = inhibition, hits mostly inhibitors. 300,000 tested, 1.2% active. AID 540256; calls by dose curve; tested in HEK293 cells; also: potency is read from the fitted curve at half-maximal effect; nearly all actives have a fitted effect of over 50% in size
MARV entry inh – blocks Marburg virus binding to or entry into cells; Marburg virus pseudotyped entry inhibition, cell reporter; Potency, µM (top dose mostly 37.8 µM), without a hit: at the highest dose activity change, negative = inhibition, hits mostly inhibitors; 300,000 tested, 1.8% active; AID 540276; calls by dose curve; tested in HEK293 cells; also: potency is read from the fitted curve at half-maximal effect
FMDV antiviral – blocks foot and mouth disease virus; FMDV antiviral cell-based qHTS; Potency, µM (doses to about 57.9 µM), inactives show top-dose activity change, negative = inhibition, hits mostly inhibitors; 410,000 tested, 1.2% active; AID 1159524; calls by dose curve; tested in HEK293T cells; also: read-out not given here; potency is read from the fitted curve at half-maximal effect; nearly all actives have a fitted effect of over 45% in size
Numbers without * were called inactive; ? = inconclusive; · = not tested or not shown; + = active, no number; ! = not confirmed by another sample; [ ] = remark or other dose. The list is not random: actives were taken first. Their share in the collection is about 7.9%. % is scaled to controls: 0 for no effect and ±100 for the full control effect.

SMILES	HCV inh	HCMV antiviral	LASV entry inh	MARV entry inh	FMDV antiviral
C=CCN=C1N[C@@H](c2ccccc2)[C@H](C(=O)OC)[C@@H](C)N1CC	·	·	·	-24.9%[14.2 µM]	·
CCN(CC)c1ccc(/C=c2\sc3nc4ccccc4n3c2=O)c(O)c1	?	-36.0	14.6%[46.1 µM]	?	-20.5%
CSc1ncc(/C=C2/C(=O)NC(=O)N(C)C2=O)cn1	8.9%	-12.5	8.9%	11.8%	-9.6%
COc1ccc(C2CCCN2C(=O)Nc2ccc(Cl)cc2)cc1OC (stereo not given)	?	-72.3*	·	·	-8.2%
O=C(NCc1nc(-c2ccc(C(F)(F)F)cc2)no1)Nc1cc(Cl)cc(Cl)c1	4.7%	-96.3*	·	·	?
O=C1CSC(c2ccc([N+](=O)[O-])cc2)N1c1ccc(O)cc1 (stereo not given)	21.3%	-8.4	-22.1%	14.0%	-1.2%
CCCc1cc(=O)oc2c(C)c(OCC(=O)NC3CCN(Cc4ccccc4)CC3)ccc12	6.31µM*	-32.1	·	·	-2.1%
O=C(NC(=S)NCc1ccccc1)c1ccccc1	-9.9%	-15.1	?	-13.7%[46.1 µM]	34.6%
Clc1ccccc1CN1CCC(Cc2ccccc2)CC1	-5.1%	-101.0*	-4.2%	?	-2.5%
Cc1ccc(-c2nsc(SCC(=O)NCC3CCCO3)n2)cc1 (stereo not given)	10µM*	-36.0	0.2%	-14.0%[46.1 µM]	-2.0%
CCc1ccc(NC(=O)C2(c3ccccc3)CC2(Cl)Cl)cc1 (stereo not given)	?	?	16.4µM*	0.3%	?
CCN(C(=O)CN1C(=O)NC2(CCCC2)C1=O)c1nc2c(C)cccc2s1	·	26.9	·	·	-33.9%
CN1C2CCC1/C(=C\c1ccccc1F)C(=O)/C2=C/c1ccccc1F	-2.0%	-72.1*	-25.7%	1.5%	-16.0%
O=[N+]([O-])c1cc(-c2ccccc2)cc([N+](=O)[O-])c1O	-11.0%	-86.8*	4.1%[46.1 µM]	-1.5%[46.1 µM]	?
Cc1ccccc1OCC(=O)Nc1ccc(-c2nc3ccccc3o2)cc1	·	22.4	26.7%[46.1 µM]	·	9.9%
Cc1ccc(C)c(S(=O)(=O)N2CCN(Cc3ccc(O)c4ncccc34)CC2)c1	?	-100.4*	9.2µM*	7.3µM*	-5.2%
O=C(C(=Cc1ccccc1)CN1CCCCC1)c1ccccc1	2.24µM*	-75.7*	3.55µM*	?	3.55µM*
CCCOc1ccc(C2/C(=C(/O)c3ccc(F)cc3)C(=O)C(=O)N2CCCN(C)C)cc1 (stereo not given)	12.9%	7.4	-4.7%	9.3%	0.3%
CCc1ccc(OCCn2c(C3CC(=O)N(Cc4ccc(F)cc4)C3)nc3ccccc32)cc1 (stereo not given)	·	-105.2*	-21.1%[46.1 µM]	?	-40.7%
COc1cccc2sc(=NC(=O)CCS(=O)(=O)c3ccc(C)cc3)n(C)c12	18.2%	-34.7	?	-6.1%	-5.5%
COc1ccc(OC)c(CNC(=O)c2cc3cc4ccc(OC)cc4nc3o2)c1	·	10.1	-15.4%[46.1 µM]	-5.4%[46.1 µM]	-16.8%
O=C(O)c1cc(NC(=O)c2ccc([N+](=O)[O-])cc2)cc(NC(=O)c2ccc([N+](=O)[O-])cc2)c1	-4.6%	-29.6	19.3%[46.1 µM]	6.7%[46.1 µM]	-9.7%
CN(c1ccccc1)c1ccc(/C=C/[N+](=O)[O-])cc1	?	-98.7*	?	?	15.8µM*
Cc1oc(-c2ccc(Cl)cc2)nc1CN1CCCC(C(=O)NC2CC2)C1 (stereo not given)	?	17.6	·	·	-9.1%
CN(Cc1ccccc1)c1nc2c(c(=O)n(C)c(=O)n2C)n1CCCc1ccccc1	?	?	12.6µM*	?	?
SMILES	HCV inh	HCMV antiviral	LASV entry inh	MARV entry inh	FMDV antiviral
Cc1ccc(CNC(=O)c2cc3c(=O)n4cccc(C)c4nc3n(CC3CCCO3)c2=N)cc1 (stereo not given)	·	·	·	-2.0%	·
Cc1ccc(C(=O)N/N=C\c2ccc[nH]2)cn1	8.91µM*	-21.4	-0.1%	-23.7%	27.4%
CC(C)(C)c1ccc(NC(=O)COc2ccc(-n3ccnc3)cc2)cc1	5.01µM*	-85.6*	?	?	11.2µM*
CC(C)C1=C2OC(N)=C(C#N)C(C#N)=C2[C@H](C)CC1	·	·	·	-1.3%	·
COc1ccc(CNC(=O)CSc2nnc3c(n2)[nH]c2ccc(OC)cc23)cc1	-3.6%	16.6	·	?	11.3%
C/C(=N\Nc1ccc([N+](=O)[O-])cc1)c1ccc(N)cc1	-20.2%	93.2	-13.4%	?	29.3%
CCn1nc(C)cc1C(=O)NCC1Cc2cc(C)cc(-c3ccccc3C(=O)OC)c2O1 (stereo not given)	·	·	·	·	-13.3%
CN1CCCC(CNC(=O)c2cnn(-c3nccc(-c4cccs4)n3)c2C2CC2)C1 (stereo not given)	·	·	·	·	-15.3%
Cc1nn2c(NCCN3CCOCC3)c3c(nc2c1-c1ccccc1)CCCC3	?	?	-18.8%[46.1 µM]	?	-12.0%
CC(COc1cccc2ccccc12)CN1CCN(C)CC1 (stereo not given)	5.01µM*	5.3	?	?	-21.6%
O=C(Nc1cc2ccccc2oc1=O)c1ccccc1	-21.2%	-39.2	2.51µM*	1.26µM*	-80.8%
COCc1cc(C)n(CC(=O)NCc2ccccc2)c(=O)c1C#N	0.3%	-14.9	·	·	-1.0%
CCCCOc1ccc(C(=O)Nc2ccc(CN3CCOCC3)cc2)cc1	10µM*	?	·	·	?
Cc1cc(C(=O)CCl)c(C)n1CCc1ccc(F)cc1	?	-83.5*	?	?	28.2µM*
CCc1ccc(-c2cn3nc(C)c(C)nc3n2)cc1	-10.5%	-86.9*	?	2.06µM*	-45.7%
COc1cccc(CNC(=O)Cc2csc(NC(=O)Nc3ccccc3OC)n2)c1	5.62µM*	-17.0	?	-20.2%	-4.9%
CC(C)Cn1c(SCC(=O)NC(=O)NC2CCCC2)nc2ccccc21	11.2µM*	-38.6	-27.9%	?	?
COc1ccc(OC(C)C(=O)Nc2cccc(F)c2)cc1 (stereo not given)	-22.0%	-20.6	5.2%	?	-16.4%
N#Cc1cccc(NC(=O)COC(=O)Cn2nc(-c3ccccc3)oc2=O)c1	17.2%	-65.4*	·	·	-11.4%
CC(C)(C)c1ccc(C(=O)N/N=C/c2cccc(Cl)c2)cc1	7.08µM*	-37.9	-14.3%	-23.3%	31.1%
Cc1cccc2c1NC(=O)C2(c1ccc(O)cc1)c1ccc(O)cc1	17.0%	-7.4	-13.1%	-11.3%	-18.2%
COc1ccc(/C=N/OCC(=O)N=Nc2c(O)[nH]c3ccc(Br)cc23)cc1OC	-11.8%	29.3	-8.7%[46.1 µM]	?	-16.3%
COc1cccc(CN(C)CC2CCCN(CCc3ccccc3C)C2)c1 (stereo not given)	11.2µM*	-21.1	·	·	-22.6%
COc1ccc(-c2nc3ccc(N4CCCC4)cc3c(=O)[nH]2)cc1OC	10µM*	-2.2	?	-32.8%	-25.5%
